Source: PubChem
TTR transcr act – TTR transcription activation, primary screen; SH-SY5Y TTR promoter Gaussia luciferase, luminescence; 100% = recombinant luciferase protein wells; activation, % at 16.7 µM; 92,000 tested, 1.3% active; AID 1117267;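 active = activation above the mean of all tested compounds plus 3 SD, cut at about 9.5% in these data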;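 note: cells exposed to compounds for one day before reading; 0% = median of all test compound wells on the plate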
TTR inh HuH7 – HuH7 TTR transcription inhibition, counter-screen; shares compounds with TTR transcr act; HuH7 TTR promoter-Gaussia luciferase reporter, luminescence; inhibition, % at 16.7 µM; 1,100 tested, 4% active; AID 1117279;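 active = average inhibition above the solvent-only control wells' mean plus 3 SD, cut at about 15% in these data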;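 note: 0% = cells with DMSO only and 100% = cells with inhibitor control FD; inhibitors lower well luminescence so higher value means more inhibition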
TTR act confirm – confirmation of human transthyretin transcription activators; shares compounds with TTR transcr act; SHSY5Y TTR promoter Gaussia luciferase, luminescence; 100% = purified Lucia enzyme wells, no cells; activation, % at 16.7 µM; 1,100 tested, under 10 active; AID 1117280;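 active = mean activation above a set limit taken from the earlier primary screen, cut at about 11% in these data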;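 note: 0% = DMSO-treated cells and 100% = recombinant Lucia luciferase without cells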
The depositor's hits bear a star. The entries come from a sample that favours hits as a whole.

SMILES	TTR transcr act	others
CCCCCC(/C=N/Nc1ccc(S(=O)(=O)N2CCOCC2)cc1[N+](=O)[O-])=C\c1ccccc1	1.9
C#CCOCCOCCOCCNc1nc(N2CCN(C(=O)[C@H](CCC(=O)O)n3cc([C@@H](N)CC(N)=O)nn3)CC2)nc(N2CCN(C(=O)[C@H](CCC(=O)O)n3cc([C@@H](N)CC(N)=O)nn3)CC2)n1	-0.5
CC1(c2cccc(Br)c2)NC(=O)N(CC(=O)Nc2ccc(N3CCCCC3)cc2)C1=O (configuration not stated)	-0.2
COC(=O)[C@]12C[C@H](CC(=O)NCc3ccccc3)C(=O)N(Cc3ccc(Cl)cc3Cl)C1=C[C@H](C(C)C)O[C@@H]2C1CC1	-2.9
O=c1c2ccccc2oc2ccc(NCCCn3ccnc3)cc12	0.6
COCCN1C(=O)CCC1(C)C(=O)Nc1ccc2c(c1)OCCO2 (configuration not stated)	-1.4
O=S1(=O)c2ccc(N3CC[C@@H](O)C3)cc2OCCCN1C1CC1	-0.4
COC(=O)c1ccc(NC(=O)C[n+]2ccccc2)cc1	10.2*	TTR inh HuH7=-12.9;TTR act confirm=1.6
CCOc1ccc2nc(SCc3cccc(C)c3)nc(C)c2c1	0.8
COc1ccc(CC(NC(C)=O)C(=O)NC2CCN(C(=O)c3ccc([N+](=O)[O-])cc3)CC2)cc1OC (configuration not stated)	-2.2
CC(C)C[C@H]1COc2cccc(F)c2S(=O)(=O)N1Cc1cn(CCC2OCCCO2)nn1	1.8
CCOC(=O)C1=C(C)NC(C)=C(C(=O)OCC)C1C(=O)OCC(=O)N(C)Cc1ccccc1	-0.7
O=C(COC(=O)C1CC(=O)N(c2ccc3c(c2)OCCO3)C1)Nc1ccc2c(c1)CCC2 (configuration not stated)	11.2*	TTR inh HuH7=-12.5;TTR act confirm=2.7
O=C(NCc1ccco1)c1cc2n(n1)C(C(F)(F)F)CC(c1ccc(Cl)c(Cl)c1)N2 (configuration not stated)	-1.0
O=C(Cc1c[nH]c2ccccc12)Nc1ccccc1N1CCOCC1	-1.8
O=C(c1cc2c(c(-c3cccc(-c4ccncc4)c3)n1)[C@@H](CCO)N(C(=O)c1ccc3c(c1)OCO3)C2)N1CCOCC1	-0.4
c1csc(CNCc2ccncc2)c1	1.1
COc1ccc2c3c([nH]c2c1)[C@]1(NCC3)C(=O)N(C)c2ccc(Cl)cc21	3.0
O=C(CCc1nnc(CCCCc2ccccc2)o1)N1CCC(N2CCCC2)CC1	-0.1
O=C(NCCc1ccccc1)OCc1cn(-c2ccc(Cl)cc2)nn1	-1.0
CC(=O)c1cc(-c2ccc(-c3cc(C(=O)O)c4ccccc4n3)cc2)c(=O)n2c1CCC2	1.8
CN=C1S/C(=C/c2cc(C)n(-c3ccc(Cl)cc3F)c2C)C(=O)N1C	-0.5
O=C1NC[C@@H](CCCCN2C[C@H](Cc3ccc(O)cc3)N(CCc3ccccc3)C(=O)C2=O)N(CCc2ccccc2)C1=O	1.0
O=S(=O)(Nc1ccc(C(O)(C(F)(F)F)C(F)(F)F)cc1)c1cccs1	0.5
C/C(=N\NC(=O)Cc1cccn1C)c1ccc2ccccc2c1	11.0*	TTR inh HuH7=-19.7;TTR act confirm=-0.5
SMILES	TTR transcr act	others
O=Nc1ccc(Br)cn1	-0.5
O=C(NCCOc1ccccc1)c1cccc(S(=O)(=O)N2CCN(Cc3ccccc3)CC2)c1	-1.1
CCc1cc(=O)oc2c(C)c(OCC(=O)NCCCN3CCOCC3)ccc12	5.8
CCOC(=O)[C@]12CCCC=C1N(Cc1ccc(OC)cc1)C(=O)[C@@H]2CC(=O)NCc1ccccc1	0.9
Nc1nc(SCCO)[nH]c(=O)c1NC(=O)c1ccccc1F	20.0*	TTR inh HuH7=-12.3;TTR act confirm=0.0
CN1CCN(c2ccc(-c3csc(N4CCC(C(N)=O)CC4)n3)cc2)CC1	-0.3
O=C(Nc1nccs1)c1ccc2c(c1)OCO2	-0.2
Cc1ccc(CN(C)C(=O)c2cccc(S(=O)(=O)N3CCN(Cc4ccccc4)CC3)c2)o1	-1.3
O=Cc1ccc(OCc2ccc3c(c2)OCO3)cc1	9.8*	TTR inh HuH7=-16.4;TTR act confirm=-0.3
O=C(c1ccco1)N1CCN(C2CC(=O)N(c3ccc(F)c(Cl)c3)C2=O)CC1 (configuration not stated)	10.1*	TTR inh HuH7=-0.8;TTR act confirm=-0.3
O=C(CNS(=O)(=O)c1ccc(C(=O)N2CCOCC2)cc1)N1CCOCC1	1.4
CC1CN(C2CCCCC2)C(=S)NC1=O (configuration not stated)	1.7
CN(C)c1cccc2c(S(=O)(=O)NC(=O)[C@H]3O[C@@H](n4cnc5c(N)ncnc54)[C@H](O)[C@@H]3O)cccc12	-0.1
COc1cccc(NC(=O)N(C)C[C@H]2Oc3cc(Br)ccc3S(=O)(=O)N([C@H](C)CO)C[C@H]2C)c1	0.5
OCC1CCCN(C(=S)NCCc2ccccc2)C1 (configuration not stated)	1.8
CCOC(=O)[C@]12CCCC=C1N(CCCOC)C(=O)[C@@H]2CC(=O)NCC12CC3CC(CC(C3)C1)C2	2.7
CC(C)(C)CC(=O)N1CCN(Cc2ccc3c(c2)OCO3)CC1	-1.8
CN(C)[C@@H]1CCN(c2ccc3c(c2)OCCCN(C2CC2)S3(=O)=O)C1	0.4
CN(C(=O)c1cccc(NC(=O)Cc2ccc(NC(=O)C3CCN(S(=O)(=O)c4cccc([N+](=O)[O-])c4)CC3)cc2)c1)C1CC1	0.4
O=C(c1[nH]c(C(F)(F)F)nc1-c1ccccc1)N1CCCN(Cc2ccc(F)cc2)CC1	-0.2
O=C(/C=C\N1CCOCC1)c1ccc(Br)cc1	11.6*	TTR inh HuH7=-6.5;TTR act confirm=0.7
CCN(CC)S(=O)(=O)c1ccc2c(c1)nc(SC(C)C(N)=O)n2-c1ccc(OC)cc1 (configuration not stated)	26.1*	TTR inh HuH7=6.3;TTR act confirm=-1.6
Cc1ccc(/C=C(\C#N)C(=O)NCC2CCCO2)o1 (configuration not stated)	5.0
O=S(=O)(NCc1csc(-c2cccnc2)n1)c1ccc(Br)cc1	0.5
Cn1cccc1[C@]1(O)C(=O)Nc2ccc(F)cc21	3.5
SMILES	TTR transcr act	others
CN(C)c1ccc(C(C(=O)NC2CCCCC2)N(Cc2ccco2)C(=O)c2snc(C(N)=O)c2N)cc1 (configuration not stated)	11.5*	TTR inh HuH7=7.3;TTR act confirm=-1.1
CCOc1cc(N2CCOCC2)c(OCC)cc1NC(=O)CSc1ncccc1C(=O)O	-2.0
CC1CCCN(CC(=O)N2c3ccccc3Sc3ccccc32)C1 (configuration not stated)	15.1*	TTR inh HuH7=-0.2;TTR act confirm=0.5
O=C(N/C(=C/c1cccnc1)C(=O)N1CCOCC1)c1ccccc1Cl	-1.2
C[C@@H]1CCN(C2CC2)S(=O)(=O)c2ccc(N3CC[C@@H](O)C3)cc2O1	-0.2
CC[C@@H](C)[C@H](NC(=O)OCc1ccccc1)c1nnc([C@@H](NC(=O)OCc2ccccc2)[C@@H](C)CC)o1	11*
COc1ccc(O)c(/C=N/NC(=O)CSc2nnc(C)n2-c2ccccc2)c1	11.1*	TTR inh HuH7=-16.9;TTR act confirm=1.3
CC1(C(=O)NS(=O)(=O)c2ccc(Cl)cc2)CCN1C(=O)C1CC1 (configuration not stated)	3.5
O=C(/C=C/c1ccc(Cl)cc1)N(Cc1cccs1)C1CCS(=O)(=O)C1 (configuration not stated)	2.7
Cc1c(NC(=O)c2cccc(NC(=O)C(C)Oc3ccccc3)c2)c(=O)n(-c2ccccc2)n1C (configuration not stated)	1.0
CC(=O)N/C(=C\c1ccccc1)C(=O)OCC(=O)NC(=O)c1ccccc1	15.0*	TTR inh HuH7=3.2;TTR act confirm=0.7
Cc1ccnc2nc(C(=O)Nc3nc4ccccc4s3)nn12	4.7
CCN(CCO)c1nc(N2CCCCC2)c2cnn(C)c2n1	-0.6
